From ChEMBL document CHEMBL2218924, “A broad activity screen in support of a chemogenomic map for kinase signalling research and drug discovery” (Biochem J, 2013)

Columns and labels:
[1] = target: T1, Tyrosine-protein kinase ITK/TSK (Homo sapiens) (UniProt Q08881); details: at 10 µM
T1 sequence (whole entry): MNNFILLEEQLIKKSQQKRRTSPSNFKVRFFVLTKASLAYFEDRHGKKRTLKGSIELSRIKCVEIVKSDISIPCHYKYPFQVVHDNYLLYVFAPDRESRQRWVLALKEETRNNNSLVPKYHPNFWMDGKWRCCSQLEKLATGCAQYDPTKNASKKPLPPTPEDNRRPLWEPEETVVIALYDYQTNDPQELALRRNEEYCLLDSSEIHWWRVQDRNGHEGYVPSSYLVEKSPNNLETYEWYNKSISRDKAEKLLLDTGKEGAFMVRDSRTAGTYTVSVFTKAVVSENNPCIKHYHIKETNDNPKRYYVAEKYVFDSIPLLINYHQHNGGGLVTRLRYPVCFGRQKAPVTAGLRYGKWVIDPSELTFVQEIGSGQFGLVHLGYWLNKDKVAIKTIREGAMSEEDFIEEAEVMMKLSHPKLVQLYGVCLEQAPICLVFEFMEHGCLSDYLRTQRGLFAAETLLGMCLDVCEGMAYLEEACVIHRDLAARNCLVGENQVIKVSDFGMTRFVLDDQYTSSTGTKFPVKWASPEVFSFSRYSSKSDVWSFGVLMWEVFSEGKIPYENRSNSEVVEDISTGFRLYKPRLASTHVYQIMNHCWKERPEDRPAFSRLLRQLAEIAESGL

[2] = target: Tyrosine-protein kinase JAK2 (Homo sapiens) (UniProt O60674); details: at 1 µM
[3] = target: Tyrosine-protein kinase JAK2 (Homo sapiens) (UniProt O60674); details: at 10 µM
[4] = target: T2, Tyrosine-protein kinase JAK3 (Homo sapiens) (UniProt P52333); details: at 1 µM
T2 sequence (whole entry): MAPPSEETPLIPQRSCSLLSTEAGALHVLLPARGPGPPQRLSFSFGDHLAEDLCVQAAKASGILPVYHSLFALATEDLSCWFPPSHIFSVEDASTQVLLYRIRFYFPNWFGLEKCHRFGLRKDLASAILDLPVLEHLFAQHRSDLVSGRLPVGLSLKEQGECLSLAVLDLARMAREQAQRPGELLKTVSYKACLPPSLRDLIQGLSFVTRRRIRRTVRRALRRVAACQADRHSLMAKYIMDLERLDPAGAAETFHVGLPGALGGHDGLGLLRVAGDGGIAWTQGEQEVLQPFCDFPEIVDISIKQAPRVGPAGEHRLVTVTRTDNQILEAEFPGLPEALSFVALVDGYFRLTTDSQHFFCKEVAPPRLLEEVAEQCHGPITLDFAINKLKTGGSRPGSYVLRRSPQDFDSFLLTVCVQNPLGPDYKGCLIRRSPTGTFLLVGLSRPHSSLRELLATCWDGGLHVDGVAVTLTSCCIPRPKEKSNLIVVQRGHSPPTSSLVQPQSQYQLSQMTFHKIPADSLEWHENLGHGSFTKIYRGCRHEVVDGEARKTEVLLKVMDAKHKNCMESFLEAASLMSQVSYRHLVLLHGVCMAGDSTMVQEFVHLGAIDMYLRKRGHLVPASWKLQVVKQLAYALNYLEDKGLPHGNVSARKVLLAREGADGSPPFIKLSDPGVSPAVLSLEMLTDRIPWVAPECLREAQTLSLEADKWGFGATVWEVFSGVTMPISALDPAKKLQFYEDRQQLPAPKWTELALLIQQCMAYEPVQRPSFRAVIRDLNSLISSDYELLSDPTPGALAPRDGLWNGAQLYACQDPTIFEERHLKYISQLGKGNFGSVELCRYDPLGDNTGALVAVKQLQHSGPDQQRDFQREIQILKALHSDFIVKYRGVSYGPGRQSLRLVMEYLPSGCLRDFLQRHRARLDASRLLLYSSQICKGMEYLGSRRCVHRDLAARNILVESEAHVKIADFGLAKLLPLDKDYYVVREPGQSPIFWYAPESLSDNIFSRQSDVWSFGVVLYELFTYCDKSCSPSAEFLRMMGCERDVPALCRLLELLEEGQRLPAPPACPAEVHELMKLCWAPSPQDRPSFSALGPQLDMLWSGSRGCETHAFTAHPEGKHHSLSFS

[5] = target: T2, Tyrosine-protein kinase JAK3 (Homo sapiens); details: at 10 µM
[6] = target: Mitogen-activated protein kinase 8 (Homo sapiens) (UniProt P45983); details: at 1 µM
[7] = target: Mitogen-activated protein kinase 8 (Homo sapiens) (UniProt P45983); details: at 10 µM
[8] = target: Mitogen-activated protein kinase 9 (Homo sapiens) (UniProt P45984); details: at 1 µM
[9] = target: Mitogen-activated protein kinase 9 (Homo sapiens) (UniProt P45984); details: at 10 µM
[10] = target: Mitogen-activated protein kinase 10 (Homo sapiens) (UniProt P53779); details: at 1 µM
[11] = target: Mitogen-activated protein kinase 10 (Homo sapiens) (UniProt P53779); details: at 10 µM
[12] = target: Vascular endothelial growth factor receptor 2 (Homo sapiens) (UniProt P35968); details: at 1 µM
[13] = target: Vascular endothelial growth factor receptor 2 (Homo sapiens) (UniProt P35968); details: at 10 µM
[14] = target: LIM domain kinase 1 (Homo sapiens) (UniProt P53667); details: at 1 µM
[15] = target: LIM domain kinase 1 (Homo sapiens) (UniProt P53667); details: at 10 µM
[16] = target: T3, Serine/threonine-protein kinase STK11 (Homo sapiens) (UniProt Q15831); details: at 1 µM
T3 sequence (whole entry): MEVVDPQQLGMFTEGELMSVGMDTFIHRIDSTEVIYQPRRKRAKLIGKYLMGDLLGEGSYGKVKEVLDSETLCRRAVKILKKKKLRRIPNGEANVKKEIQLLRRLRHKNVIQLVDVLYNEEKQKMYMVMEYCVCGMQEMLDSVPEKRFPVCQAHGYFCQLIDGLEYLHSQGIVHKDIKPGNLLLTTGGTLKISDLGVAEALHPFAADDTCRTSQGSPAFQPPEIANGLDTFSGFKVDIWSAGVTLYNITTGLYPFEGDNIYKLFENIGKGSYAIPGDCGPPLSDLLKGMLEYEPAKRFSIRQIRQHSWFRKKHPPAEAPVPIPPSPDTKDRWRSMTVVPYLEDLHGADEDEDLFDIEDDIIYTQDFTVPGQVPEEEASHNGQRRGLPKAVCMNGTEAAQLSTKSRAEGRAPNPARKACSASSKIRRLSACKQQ

[17] = target: T3, Serine/threonine-protein kinase STK11 (Homo sapiens); details: at 10 µM
[18] = target: Serine/threonine-protein kinase 10 (Homo sapiens) (UniProt O94804); details: at 1 µM
[19] = target: Serine/threonine-protein kinase 10 (Homo sapiens) (UniProt O94804); details: at 10 µM
[20] = target: Tyrosine-protein kinase Lck (Homo sapiens) (UniProt P06239); details: at 1 µM
Chain of Tyrosine-protein kinase Lck (Homo sapiens) (P06239 2-509 limits assumed): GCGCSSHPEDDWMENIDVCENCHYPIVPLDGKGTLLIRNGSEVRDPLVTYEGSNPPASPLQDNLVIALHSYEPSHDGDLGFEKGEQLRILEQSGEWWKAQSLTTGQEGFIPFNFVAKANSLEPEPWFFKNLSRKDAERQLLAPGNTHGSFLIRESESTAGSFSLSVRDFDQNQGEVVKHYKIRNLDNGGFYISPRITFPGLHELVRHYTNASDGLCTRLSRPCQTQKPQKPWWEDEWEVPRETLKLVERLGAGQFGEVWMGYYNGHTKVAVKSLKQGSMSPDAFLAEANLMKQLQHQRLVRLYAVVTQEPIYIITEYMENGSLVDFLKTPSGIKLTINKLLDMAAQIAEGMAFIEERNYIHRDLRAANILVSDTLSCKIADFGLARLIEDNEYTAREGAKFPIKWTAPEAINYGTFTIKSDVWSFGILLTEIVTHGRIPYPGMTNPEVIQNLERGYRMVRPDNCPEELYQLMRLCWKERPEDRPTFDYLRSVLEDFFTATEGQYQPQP

Chain of Mitogen-activated protein kinase 10 (Homo sapiens) (P53779 whole entry): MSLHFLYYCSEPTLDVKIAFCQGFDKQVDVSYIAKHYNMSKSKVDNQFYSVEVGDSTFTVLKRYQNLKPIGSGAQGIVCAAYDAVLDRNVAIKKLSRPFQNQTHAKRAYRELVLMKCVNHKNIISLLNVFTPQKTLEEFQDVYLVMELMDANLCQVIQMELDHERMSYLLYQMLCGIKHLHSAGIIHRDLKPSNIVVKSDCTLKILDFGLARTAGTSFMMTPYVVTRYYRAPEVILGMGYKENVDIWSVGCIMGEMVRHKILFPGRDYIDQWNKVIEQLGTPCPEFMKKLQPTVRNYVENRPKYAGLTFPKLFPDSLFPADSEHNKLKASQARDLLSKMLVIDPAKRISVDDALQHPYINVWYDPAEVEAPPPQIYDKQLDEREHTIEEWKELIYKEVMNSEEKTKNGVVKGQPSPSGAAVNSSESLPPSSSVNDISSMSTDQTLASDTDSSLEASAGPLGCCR
Chain of Mitogen-activated protein kinase 9 (Homo sapiens) (P45984 whole entry, looked up): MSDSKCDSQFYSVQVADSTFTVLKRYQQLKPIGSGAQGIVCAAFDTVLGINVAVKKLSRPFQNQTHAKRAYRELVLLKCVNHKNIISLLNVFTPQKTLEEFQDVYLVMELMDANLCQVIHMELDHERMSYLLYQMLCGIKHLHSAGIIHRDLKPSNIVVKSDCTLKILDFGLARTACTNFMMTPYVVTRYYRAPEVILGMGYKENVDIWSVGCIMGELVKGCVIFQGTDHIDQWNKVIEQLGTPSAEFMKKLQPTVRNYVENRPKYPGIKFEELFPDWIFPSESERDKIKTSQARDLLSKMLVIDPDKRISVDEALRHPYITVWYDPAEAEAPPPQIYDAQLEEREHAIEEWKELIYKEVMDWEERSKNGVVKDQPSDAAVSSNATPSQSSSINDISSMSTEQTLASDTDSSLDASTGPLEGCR
Chain of Serine/threonine-protein kinase 10 (Homo sapiens) (O94804 whole entry, looked up): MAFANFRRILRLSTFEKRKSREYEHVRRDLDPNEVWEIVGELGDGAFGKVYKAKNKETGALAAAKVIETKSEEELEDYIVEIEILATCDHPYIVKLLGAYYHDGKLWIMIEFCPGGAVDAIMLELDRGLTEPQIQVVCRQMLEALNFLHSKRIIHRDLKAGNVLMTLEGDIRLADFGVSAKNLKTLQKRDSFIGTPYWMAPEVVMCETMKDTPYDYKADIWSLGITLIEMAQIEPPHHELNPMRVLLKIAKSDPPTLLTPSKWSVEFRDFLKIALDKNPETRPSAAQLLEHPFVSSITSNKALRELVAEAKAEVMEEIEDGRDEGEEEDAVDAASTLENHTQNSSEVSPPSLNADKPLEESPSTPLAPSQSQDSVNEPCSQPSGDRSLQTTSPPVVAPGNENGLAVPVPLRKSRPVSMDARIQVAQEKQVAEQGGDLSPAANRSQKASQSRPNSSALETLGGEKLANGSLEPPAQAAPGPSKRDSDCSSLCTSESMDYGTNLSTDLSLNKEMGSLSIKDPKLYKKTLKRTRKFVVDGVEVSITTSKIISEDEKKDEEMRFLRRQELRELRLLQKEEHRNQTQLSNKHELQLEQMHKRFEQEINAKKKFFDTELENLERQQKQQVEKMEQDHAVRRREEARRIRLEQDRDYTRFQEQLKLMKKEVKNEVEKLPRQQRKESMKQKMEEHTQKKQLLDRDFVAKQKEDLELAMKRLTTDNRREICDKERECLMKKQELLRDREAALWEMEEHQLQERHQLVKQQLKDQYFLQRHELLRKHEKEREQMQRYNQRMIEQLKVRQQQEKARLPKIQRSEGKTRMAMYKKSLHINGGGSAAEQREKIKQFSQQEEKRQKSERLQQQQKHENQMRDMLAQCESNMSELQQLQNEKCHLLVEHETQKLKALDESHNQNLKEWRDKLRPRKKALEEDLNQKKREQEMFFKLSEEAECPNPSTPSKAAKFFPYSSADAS
Chain of LIM domain kinase 1 (Homo sapiens) (P53667 whole entry, looked up, the tested form may be a part): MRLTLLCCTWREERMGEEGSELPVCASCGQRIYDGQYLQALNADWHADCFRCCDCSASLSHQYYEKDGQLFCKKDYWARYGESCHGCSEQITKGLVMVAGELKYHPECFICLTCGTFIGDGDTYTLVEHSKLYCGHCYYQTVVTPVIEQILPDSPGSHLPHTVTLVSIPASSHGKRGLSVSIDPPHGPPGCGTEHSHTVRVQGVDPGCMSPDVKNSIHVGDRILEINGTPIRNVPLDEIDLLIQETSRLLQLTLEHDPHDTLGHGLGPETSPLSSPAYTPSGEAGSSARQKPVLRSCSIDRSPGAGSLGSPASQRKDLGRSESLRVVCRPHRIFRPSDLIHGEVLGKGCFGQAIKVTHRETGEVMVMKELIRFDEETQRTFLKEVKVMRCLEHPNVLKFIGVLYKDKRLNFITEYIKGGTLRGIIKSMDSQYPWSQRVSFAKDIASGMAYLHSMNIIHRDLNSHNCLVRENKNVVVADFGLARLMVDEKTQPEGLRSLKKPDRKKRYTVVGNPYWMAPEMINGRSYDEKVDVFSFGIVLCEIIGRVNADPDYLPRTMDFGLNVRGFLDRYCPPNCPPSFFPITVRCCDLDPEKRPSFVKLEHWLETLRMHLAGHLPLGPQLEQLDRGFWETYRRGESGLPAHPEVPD
Chain of Tyrosine-protein kinase JAK2 (Homo sapiens) (O60674 whole entry): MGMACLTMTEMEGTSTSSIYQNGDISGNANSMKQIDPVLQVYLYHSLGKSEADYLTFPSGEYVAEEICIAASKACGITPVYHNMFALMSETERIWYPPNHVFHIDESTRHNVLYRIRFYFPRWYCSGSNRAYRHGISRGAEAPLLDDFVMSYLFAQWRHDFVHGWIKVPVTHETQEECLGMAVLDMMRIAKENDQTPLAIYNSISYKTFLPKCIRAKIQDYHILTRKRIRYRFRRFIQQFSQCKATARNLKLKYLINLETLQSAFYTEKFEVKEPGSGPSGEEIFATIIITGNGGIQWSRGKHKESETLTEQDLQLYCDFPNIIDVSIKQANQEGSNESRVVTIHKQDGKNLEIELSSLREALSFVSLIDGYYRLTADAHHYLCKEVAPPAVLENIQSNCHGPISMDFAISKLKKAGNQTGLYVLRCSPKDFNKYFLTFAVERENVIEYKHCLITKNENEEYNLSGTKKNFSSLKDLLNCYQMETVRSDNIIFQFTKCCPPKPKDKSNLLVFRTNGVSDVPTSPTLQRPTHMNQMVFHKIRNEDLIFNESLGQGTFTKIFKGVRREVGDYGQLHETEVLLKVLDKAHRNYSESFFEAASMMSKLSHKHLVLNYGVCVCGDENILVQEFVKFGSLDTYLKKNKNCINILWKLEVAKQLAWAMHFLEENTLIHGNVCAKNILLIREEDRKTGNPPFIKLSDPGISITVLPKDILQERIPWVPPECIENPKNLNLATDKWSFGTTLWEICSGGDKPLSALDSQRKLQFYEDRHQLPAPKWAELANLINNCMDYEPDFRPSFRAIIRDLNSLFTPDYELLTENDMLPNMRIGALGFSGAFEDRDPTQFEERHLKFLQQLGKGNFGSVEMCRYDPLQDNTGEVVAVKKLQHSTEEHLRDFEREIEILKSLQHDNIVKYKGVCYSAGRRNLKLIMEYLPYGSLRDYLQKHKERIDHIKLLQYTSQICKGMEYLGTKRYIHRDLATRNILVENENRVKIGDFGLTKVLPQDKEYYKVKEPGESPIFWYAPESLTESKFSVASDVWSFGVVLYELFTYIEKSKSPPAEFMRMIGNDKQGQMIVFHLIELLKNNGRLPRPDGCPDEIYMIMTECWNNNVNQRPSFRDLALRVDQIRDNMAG
Chain of Mitogen-activated protein kinase 8 (Homo sapiens) (P45983 whole entry): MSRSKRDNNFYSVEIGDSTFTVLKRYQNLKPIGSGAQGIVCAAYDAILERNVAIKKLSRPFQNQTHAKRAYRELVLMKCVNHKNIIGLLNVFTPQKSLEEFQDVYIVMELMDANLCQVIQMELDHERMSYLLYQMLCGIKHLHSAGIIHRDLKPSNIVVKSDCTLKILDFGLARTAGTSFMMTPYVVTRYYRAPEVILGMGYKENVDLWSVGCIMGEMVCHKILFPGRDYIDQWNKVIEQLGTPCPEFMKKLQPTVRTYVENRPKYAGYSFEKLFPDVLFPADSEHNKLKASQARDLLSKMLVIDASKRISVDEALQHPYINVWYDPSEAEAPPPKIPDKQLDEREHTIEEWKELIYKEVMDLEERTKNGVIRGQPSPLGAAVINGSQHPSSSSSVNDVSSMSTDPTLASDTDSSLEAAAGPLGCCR

Structure (SMILES) | residual activity [1] [%] | residual activity [2] [%] | residual activity [3] [%] | residual activity [4] [%] | residual activity [5] [%] | residual activity [6] [%] | residual activity [7] [%] | residual activity [8] [%] | residual activity [9] [%] | residual activity [10] [%] | residual activity [11] [%] | residual activity [12] [%] | residual activity [13] [%] | residual activity [14] [%] | residual activity [15] [%] | residual activity [16] [%] | residual activity [17] [%] | residual activity [18] [%] | residual activity [19] [%] | residual activity [20] [%]
Nc1cccc(-c2cc3c(Oc4cccc(O)c4)ncnc3[nH]2)c1 | 49 | 80 | 19 | 83 | 21 | 102 | 89 | 90 | 82 | 94 | 57 | 5 | 2 | 14 | 4 | 67 | 11 | 34 | 9 | 3
O=C(Nc1cccc(Nc2cc(Nc3cccc(C(F)(F)F)c3)ncn2)c1)C1CC1 | 95 | 116 | 138 | 106 | 115 | 107 | 83 | 104 | 103 | 82 | 52 | 96 | 75 | 87 | 31 | 102 | 96 | 92 | 57 | 72
COc1cc2ncnc(Nc3ccc(NC(=O)c4ccccc4)cc3)c2cc1OC | 99 |  |  | 102 |  |  |  | 109 | 108 |  | 76 | 95 | 35 | 110 | 56 | 108 | 109 | 71 | 33 | 70
Cn1cc(/C=C2\C(=O)Nc3ccc(S(N)(=O)=O)cc32)c2ccccc21 | 1 | 53 | 21 | 45 | 11 | 109 | 95 | 98 | 95 | 58 | 40 | 28 | 7 | 101 | 53 | 103 | 100 | 45 | 7 | 20
C[C@@H](N)[C@H]1CC[C@H](C(=O)Nc2ccncc2)CC1 | 104 | 95 | 100 | 107 | 122 | 98 | 110 | 111 | 105 | 83 | 86 | 113 | 108 |  | 89 | 97 | 96 |  | 59 | 
c1ccc2c(-c3ccncc3)c[nH]c2c1 | 95 | 97 | 101 | 103 |  | 97 | 78 | 107 | 93 |  |  | 100 | 78 | 98 | 64 | 100 | 90 | 86 | 54 | 102
CNc1cc2c(Nc3cccc(Br)c3)ncnc2cn1 | 87 | 70 | 56 | 96 | 78 | 100 | 97 | 98 | 92 | 97 | 60 | 85 | 40 | 102 | 43 | 99 | 95 | 27 | 10 | 87
CN(C)c1ccc(/C=C2\C(=O)Nc3ccccc32)cc1 | 65 | 115 | 83 | 86 | 32 | 106 | 93 | 102 | 98 | 110 | 106 | 4 | 3 | 108 | 89 | 94 | 102 | 100 | 77 | 129
O=C1c2ccccc2-[n+]2ccc3c([nH]c4ccccc43)c21 | 93 | 95 | 101 | 109 |  | 97 | 87 | 92 | 106 | 71 | 62 | 88 | 78 | 91 | 88 | 100 | 97 | 94 | 90 | 85
CN(C)CCCn1cc(C2=C(c3c[nH]c4ccccc34)C(=O)NC2=O)c2ccccc21 |  | 121 | 90 |  |  | 111 |  |  |  | 117 | 101 | 61 | 14 | 117 | 73 | 105 | 102 | 33 | 15 | 109
CO[C@H]1[C@@H](OC)C[C@H](C)[C@@H](OC)C2=CC(=O)C=C(NC(=O)/C(C)=C/C=C/[C@H](OC)[C@@H](OC(N)=O)/C(C)=C/[C@@H]1C)C2=O | 107 | 114 | 97 | 94 | 63 | 120 | 89 | 114 | 100 | 113 | 110 | 97 | 87 | 109 | 90 | 97 | 90 | 100 |  | 142
Cc1cncc2cccc(S(=O)(=O)N3CCCN(C(=O)CN)C[C@H]3C)c12 |  |  |  | 92 |  | 95 | 82 |  | 79 | 72 | 124 | 99 | 74 | 92 | 51 | 91 | 69 | 54 | 21 | 97
COc1cccc(-c2cc(=O)c3ccccc3o2)c1N | 108 | 111 | 107 | 113 | 108 | 106 | 101 | 102 | 100 | 84 | 95 | 101 | 102 | 93 | 93 | 103 | 100 | 114 | 105 | 85
Cc1cc2ncc(-c3ccccc3)nc2cc1C |  | 101 |  | 98 | 81 |  | 99 | 108 | 97 | 108 | 70 | 92 | 79 | 109 | 93 | 108 | 99 | 89 | 93 | 
Cc1cc(Nc2nc(-c3ccccc3)nc3ccccc23)n[nH]1 | 0 | 14 | 1 | 41 | 5 | 94 | 71 |  | 66 | 51 | 12 | 5 | 1 | 51 | 18 |  | 71 | 50 | 10 | 23
